AF4-AF9 inh: blocks AF4 peptide binding to human AF9. AlphaScreen, biotin-AF4 peptide binding to FLAG-AF9. inhibition, % at 10 µM. actives 0.47% (n = 350,000). AID 651704;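 active means every replicate reaching a set inhibition limit, whatever the replicate mean, cut at about 25% in these data; inconclusive means mean inhibition reaches that limit but some replicates miss it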
DENV2 CPE: protects cells from dengue virus 2 cytopathic effect; DENV2-infected cells, cytopathic effect rescue, plate reader; CPE inhibition, % at 9.99 µM; actives 1.7% (n = 350,000); AID 651640; in the data active means CPE inhibition above about 20%, passing the limit was not always enough; inconclusive means no clear call, values can overlap the other calls; tested in BHK-21 cells
FGF22 binding: FGF22 (human) thermal shift binding | Q9HCT0 | recombinant FGF22 thermal shift, SYPRO orange fluorescence; percent of sucrose octasulfate shift, DMSO zero | activity (Tm shift, normalised), % at 9.99 µM | actives 1.5% (n = 340,000) | AID 651658;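 active means mean Tm shift, scaled 0 neutral to 100 positive control, at about 1.3% or above, every replicate too, limit read from the data; inconclusive means no clear call, values can overlap the other calls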
Target sequence (Q9HCT0 whole entry, looked up): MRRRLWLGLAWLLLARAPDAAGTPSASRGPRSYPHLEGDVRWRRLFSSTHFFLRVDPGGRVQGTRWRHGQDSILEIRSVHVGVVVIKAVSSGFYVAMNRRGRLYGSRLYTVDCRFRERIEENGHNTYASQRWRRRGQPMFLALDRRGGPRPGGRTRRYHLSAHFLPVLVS
ERAP1 inh: blocks human ERAP1 aminopeptidase activity | recombinant ERAP1, Leu-AMC fluorescence, 60 min | inhibition, % at 10.7 µM | actives 0.15% (n = 340,000) | AID 652197;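 active means mean replicate inhibition of at least 30%, or all replicates individually reaching that 30% level; inactive means mean below 30% and not every replicate reaching it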
RAD52 inh: inhibitors of human RAD52 DNA annealing. recombinant RAD52 DNA annealing, FRET fluorescence. inhibition, % at 18.7 µM. AID 651710. P43351. actives 0.46% (n = 360,000);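 active means every replicate showing at least 50% inhibition; inconclusive means mean inhibition at least 50% but not in every replicate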
Target sequence (P43351 whole entry, looked up): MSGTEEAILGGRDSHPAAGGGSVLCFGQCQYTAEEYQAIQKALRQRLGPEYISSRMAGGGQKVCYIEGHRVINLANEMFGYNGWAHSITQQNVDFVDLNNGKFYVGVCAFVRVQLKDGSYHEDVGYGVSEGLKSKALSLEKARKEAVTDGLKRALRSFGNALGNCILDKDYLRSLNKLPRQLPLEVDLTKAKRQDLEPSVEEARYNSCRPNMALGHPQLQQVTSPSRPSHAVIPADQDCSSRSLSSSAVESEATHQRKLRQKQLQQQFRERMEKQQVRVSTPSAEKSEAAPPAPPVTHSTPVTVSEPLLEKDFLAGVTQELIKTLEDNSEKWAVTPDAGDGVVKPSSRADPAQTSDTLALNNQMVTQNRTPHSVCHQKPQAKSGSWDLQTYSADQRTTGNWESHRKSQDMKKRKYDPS
Large screens that a line does not name were inactive. Hits are enriched below; roughly 4% of the tested compounds scored in any of these assays.

CCN1C(=O)C(CC(=O)Nc2ccc(OC)cc2)N(Cc2ccc(OC)c(OC)c2)C1=S (stereo not given)	none (no result: FGF22 binding, ERAP1 inh)
CO[C@@H]1CN(C)C(=O)c2ccc(NC(=O)Nc3cc(F)ccc3F)cc2OC[C@@H](C)N(C(=O)c2ccccn2)C[C@H]1C	DENV2 CPE 86.5
O=C(O)CNC(=O)c1ccc(NS(=O)(=O)c2ccc3ccccc3c2)cc1	DENV2 CPE 31
CN1CCN(c2ccccc2NC(=O)c2cccc([N+](=O)[O-])c2)CC1	FGF22 binding 44
OC1(C#CCCN2CCCCC2)c2ccccc2-c2ccccc21	FGF22 binding 44.0
COc1ccc(S(=O)(=O)N(C)C[C@@H]2OCCCC[C@H](C)Oc3ccc(NC(=O)Nc4c(C)noc4C)cc3C(=O)N([C@@H](C)CO)C[C@@H]2C)cc1	none (no result: DENV2 CPE)
NC(=O)[C@@H]1CC2(CC(c3cccc(NC(=O)COc4ccc(Cl)cc4)c3)=NO2)CN1C(=O)COc1ccc(Cl)cc1 (stereo not given in full)	DENV2 CPE inconclusive
CC(=O)N/C(=C\c1ccccc1)C(=O)OCC(=O)c1ccccc1	none
O=C1N=c2ccccc2=C1c1sc(NS(=O)(=O)Cc2ccccc2)nc1O	FGF22 binding 1.3
CCOC(=O)c1c(CS(=O)(=O)c2ccccc2)n(C)c2cc(Br)c(O)cc12	none
COc1cccc(CNC(=O)[C@H]2CCCN2C(=O)C2CCCN2C(=O)c2ccc(OC)c(F)c2)c1 (stereo not given in full)	DENV2 CPE 27.7 (no result: AF4-AF9 inh)
O=C(NC1CCCCC1)N1CC(=O)N2[C@H](C1)[C@H](c1ccc(-c3cccc(F)c3)cc1)[C@@H]2CO	none
C#Cc1ccc([C@H]2C=C(C(=O)N3CCOCC3)O[C@@H](OCCCCO)C2)cc1	DENV2 CPE inconclusive
O=C(COC(=O)c1ccc(Cl)nc1)Nc1ccc(N2CCCCC2)cc1	DENV2 CPE 62
CN(C)CCN(C(=O)c1ccc(S(=O)(=O)N(C)c2ccccc2)cc1)c1nc2cc3c(cc2s1)OCCO3	none
CCCNC(=O)N[C@@H]1C=C[C@@H](CC(=O)NCCc2ccccc2)O[C@H]1CO	none
C=CCNC(=O)[C@H]1[C@@H]2C(=O)O[C@@H](c3ccccc3)[C@@H](c3ccccc3)N2[C@@H](c2ccc(O)cc2)[C@]12C(=O)N(C(=O)OCCOC)c1ccc(C#CCC(C(=O)OC)C(=O)OC)cc12	FGF22 binding 18.3
COc1ccc(NC(=O)Nc2ccc3c(c2)C(=O)N([C@H](C)CO)C[C@@H](C)[C@@H](CN(C)Cc2ccccc2)OCCCC[C@H](C)O3)cc1	RAD52 inh 50.9
O=C(C1CCC1)N1CC[C@@H]2[C@H](CO)Nc3ccc(C#Cc4cccc(F)c4)cc3[C@@H]21	none
O=C(COC(=O)C1CC(=O)N(Cc2ccco2)C1)Nc1ccc(F)cc1F (stereo not given)	DENV2 CPE 74.2
CCCNC(=O)C[C@@H]1CC[C@H]2[C@H](COc3ccc(NC(=O)c4ccc(C(F)(F)F)cc4)cc3C(=O)N2C)O1	none
CN(C(=O)CCOc1ccccc1)c1c(N)n(Cc2ccccc2)c(=O)[nH]c1=O	none
C[C@H](CO)N1C[C@H](C)[C@@H](CN(C)C(=O)CCCN(C)C)OCCCC[C@H](C)Oc2ccc(NC(=O)Nc3ccc(C(F)(F)F)cc3)cc2C1=O	none (no result: AF4-AF9 inh, ERAP1 inh, RAD52 inh)
OCCNc1nc2ccccc2nc1NCCO	none (no result: ERAP1 inh)
COc1ccc2c3c([nH]c2c1)[C@H](CO)N(S(C)(=O)=O)CC31CCN(CC2CCCC2)CC1	DENV2 CPE 28.4
COc1cccc(NC(=O)C(c2ccccc2)N2CCCC2)c1 (stereo not given)	FGF22 binding 43
CO[C@@H]1CN(C)C(=O)c2ccc(NC(=O)Nc3cc(F)ccc3F)cc2OC[C@H](C)N(C(=O)c2ccccn2)C[C@H]1C	DENV2 CPE 26.3
CCO[C@H]1OC(C(=O)N2CCN(Cc3ccc4c(c3)OCO4)CC2)=C[C@@H](C)[C@@H]1CCCO	FGF22 binding 9.2
CC(C)NC(=O)N(C)C[C@@H]1OCCCC[C@@H](C)Oc2ccc(NC(=O)Nc3ccc(F)cc3)cc2C(=O)N([C@H](C)CO)C[C@H]1C	none
Cc1ccc(S(=O)(=O)N/N=C/c2cc(Br)ccc2O)cc1	AF4-AF9 inh 30
CC(=O)Nc1ccc(Nc2nc(C)cc(C)n2)cc1	none
C[C@@H]1CN([C@H](C)CO)S(=O)(=O)c2ccc(-c3cccc(F)c3)cc2O[C@H]1CN(C)C(=O)C1CC1	none
O=C(Nc1ccccc1N1CCCC1)c1ccc(Cl)cc1Cl	none
CNC(=O)C[C@@H]1CC[C@H]2[C@H](COc3ccc(NC(=O)c4cnccn4)cc3C(=O)N2C)O1	none (no result: AF4-AF9 inh, ERAP1 inh, RAD52 inh)
CC1CCN(S(=O)(=O)c2cnc(Cl)c(Br)c2)CC1	AF4-AF9 inh 27.0, DENV2 CPE inconclusive
CCOC(=O)c1cc(=O)[nH]c2ccccc12	FGF22 binding 43
CN(C)c1ccc(/C=N/N2CCN(Cc3ccccc3Cl)CC2)cc1	AF4-AF9 inh 31, DENV2 CPE 55
CN1CCN(/N=C/c2ccc(OCc3ccccc3)cc2)CC1	DENV2 CPE 23
COc1ccc(NC(=O)Nc2ccc3c(c2)C(=O)N([C@@H](C)CO)C[C@H](C)[C@@H](CN(C)Cc2ccccc2)OCCCC[C@H](C)O3)cc1	none
N#C[C@H]1[C@@H](c2ccc(C3=CCCCC3)cc2)[C@H](CO)N1S(=O)(=O)c1cccc(F)c1	none
C[C@H]1CN([C@@H](C)CO)S(=O)(=O)c2ccc(C#Cc3ccccc3)cc2O[C@@H]1CN(C)C(=O)c1ccccn1	none
CC(NC(=O)c1ccccc1)C(=O)N/N=C/c1ccc(O)cc1 (stereo not given)	none
COc1ccc(S(=O)(=O)Cc2ccc(C(=O)NC3CC3)o2)cc1	DENV2 CPE 24.5
C[C@H]1CN([C@@H](C)CO)C(=O)Cc2cc(NC(=O)Cn3cnnn3)ccc2O[C@H]1CN(C)Cc1ccc(C(=O)Nc2ccccc2N)cc1	none
CC(=O)N[C@H]1C[C@@H]2O[C@@H](CO)CC[C@@H]2O[C@@H]1CCc1ccc(C#CC2(O)CCCC2)cc1	none (no result: FGF22 binding)
COc1ccccc1NC(=O)Nc1ccc2c(c1)OC[C@@H](C)N(Cc1ccccc1Cl)C[C@@H](C)[C@H](OC)CN(C)C2=O	none
Cc1ccc(NC(=O)CN(C)C(=O)COc2ccc(C(=O)c3ccc(F)cc3)cc2)cc1	FGF22 binding 44
O=C(CCNC(=O)C1CCN(S(=O)(=O)c2ccccc2)CC1)NCc1cccnc1	FGF22 binding 43
O=C(NCc1cccc(F)c1)[C@H]1[C@H](CO)[C@H]2Cn3c(cccc3=O)[C@@H]1N2C(=O)c1cnccn1	DENV2 CPE inconclusive
C=CCN=c1scc(-c2ccccc2)n1/N=C/c1ccccn1	AF4-AF9 inh 28, DENV2 CPE inconclusive
CN1C(=O)c2cc(NC(=O)C3CCCC3)ccc2OC[C@H]2O[C@H](CC(=O)NCCc3ccncc3)CC[C@@H]21	AF4-AF9 inh inconclusive, DENV2 CPE 29
